Hits are enriched below; roughly 1.6% of the tested compounds scored in any of these assays.
KCNQ2 inh – blocks the rat KCNQ2 potassium channel. 310,000 tested, 1.1% active. B-score at 10 µM. CHO-K1 KCNQ2, FluxOR thallium flux, 20 min; active compounds read low. O88943. AID 2156;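 active means fluorescence ratio B-score at most minus 3 library SDs, with starting brightness B-score within 2 library SDs, cut at about -5.5 in these data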
Target sequence (O88943 whole entry, looked up): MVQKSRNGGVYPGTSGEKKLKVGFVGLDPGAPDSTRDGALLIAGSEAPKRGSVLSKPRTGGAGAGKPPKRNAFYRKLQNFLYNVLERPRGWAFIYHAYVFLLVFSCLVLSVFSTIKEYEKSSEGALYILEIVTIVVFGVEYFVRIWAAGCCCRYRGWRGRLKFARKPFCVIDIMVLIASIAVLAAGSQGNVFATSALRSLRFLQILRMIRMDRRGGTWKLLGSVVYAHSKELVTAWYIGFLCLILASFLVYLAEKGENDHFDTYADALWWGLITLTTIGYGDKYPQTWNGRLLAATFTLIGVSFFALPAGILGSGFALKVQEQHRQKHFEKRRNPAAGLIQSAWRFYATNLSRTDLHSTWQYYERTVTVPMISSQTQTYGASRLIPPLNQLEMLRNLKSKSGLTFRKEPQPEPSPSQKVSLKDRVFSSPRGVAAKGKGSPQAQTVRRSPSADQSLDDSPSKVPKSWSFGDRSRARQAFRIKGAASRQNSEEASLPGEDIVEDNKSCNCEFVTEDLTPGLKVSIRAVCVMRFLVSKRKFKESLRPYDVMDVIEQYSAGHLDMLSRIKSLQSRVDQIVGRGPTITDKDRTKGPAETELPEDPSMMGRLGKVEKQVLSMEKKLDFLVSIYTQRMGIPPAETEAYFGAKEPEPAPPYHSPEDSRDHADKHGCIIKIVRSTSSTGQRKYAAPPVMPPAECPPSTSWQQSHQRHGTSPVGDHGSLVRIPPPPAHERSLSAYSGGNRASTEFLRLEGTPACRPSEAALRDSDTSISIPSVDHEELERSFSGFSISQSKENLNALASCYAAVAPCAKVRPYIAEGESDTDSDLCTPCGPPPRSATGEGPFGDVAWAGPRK
KCNQ2 pot – enhances the rat KCNQ2 potassium channel | B-score at 10 µM | 310,000 tested, 0.54% active | O88943 | CHO-K1 KCNQ2, FluxOR thallium flux fluorescence; active compounds read high;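 active means fluorescence ratio B-score at least 3 SD of library B-scores, with initial fluorescence B-score within 3 of them, cut at about 5.3 in these data; same plate scores as AID 2156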;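 further: B-score of peak minus minimum over baseline fluorescence ratio after K+ and Tl+ stimulus; positive B-score means potentiation of KCNQ2 with more thallium influx and brighter signal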
KCNQ2 block conf – rat KCNQ2 channel inhibition, confirmatory screen | 1,000 tested, 57% active | activity change, negative = inhibition, % at 10 µM | shares compounds with KCNQ2 inh | KCNQ2-expressing cells, thallium flux; active compounds read low;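 further: 0% = vehicle wells and values are ratio percent relative to vehicle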
KCNQ1 spec – human KCNQ1 activity in KCNQ2 inhibitor specificity screen; shares compounds with KCNQ2 inh; KCNQ1-expressing cells, FluxOR thallium flux fluorescence; active compounds read low; activity change, negative = inhibition, % at 10 µM; 1,000 tested, 15% active; AID 493026;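 active means activity change at least 3 SD of negative controls below their mean in both duplicate wells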;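 further: CHO cells stably transfected with KCNQ1 and depolarized by potassium stimulus; peak minus minimum fluorescence over baseline after thallium addition; 0% = vehicle negative control and -100% = blank without thallium stimulus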
CHO Tl ctr – counter-screen for KCNQ2 inhibitors: effect in parental CHO cells | shares compounds with KCNQ2 inh | thallium flux counter-screen; active compounds read low | activity change, % at 10 µM | 1,000 tested, 14% active;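 further: 0% = vehicle negative controls with stimulus buffer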
KCNQ2 patch conf – rat KCNQ2 inhibition confirmed by electrophysiology | shares compounds with KCNQ2 inh | KCNQ2-expressing cells, automated patch clamp current | calls only at 10 µM | 550 tested, 49% active
The depositor's hits bear a star. Unless noted, how the calls were made is not given here.

`Cc1ccc(C)c(CSc2nnc(-c3cccnc3)n2N)c1` gave KCNQ2 inh inactive and KCNQ2 pot 0.58.
For O=C(Nc1ccc(C(=O)O)cc1)/C(=C\c1ccccc1)NC(=O)c1ccccc1 the results were KCNQ2 inh inactive.
COc1cc(NC(=O)c2ccccc2C)c(OC)cc1NC(=O)CN1CCOCC1 was read as KCNQ2 inh inactive.
Cc1ccc(NCCC(=O)c2cccs2)cc1C was read as KCNQ2 inh -6.7*, KCNQ2 pot -6.7, KCNQ2 block conf inactive, KCNQ1 spec inactive and CHO Tl ctr inactive.
Cc1cccc2c1Sc1ccc(Cl)cc1CC2N1CCNCC1 (configuration not stated) was read as KCNQ2 inh -8.4*, KCNQ2 pot -8.4, KCNQ2 block conf -42%*, KCNQ1 spec -34%*, CHO Tl ctr -28%* and KCNQ2 patch conf active.
Screening O=C(OCc1ccccc1Cl)c1ccccc1C(=O)c1ccccc1 returned KCNQ2 inh -8.3*, KCNQ2 pot -8.3, KCNQ2 block conf -36%*, KCNQ1 spec -36%*, CHO Tl ctr -34%* and KCNQ2 patch conf inactive.
Screening CC(=O)N1c2ccc(S(=O)(=O)N3CCC(C(=O)NCc4ccccc4Cl)CC3)cc2CC1C (configuration not stated) returned KCNQ2 inh inactive.
Screening Cc1ccc2c(C)c(C(=O)NCCN3CCCC(O)C3)oc2c1C (configuration not stated) returned KCNQ2 inh inactive and KCNQ2 pot 0.72.
For O=C(Nc1ccc(F)cc1)Nc1ccccc1F the results were KCNQ2 inh inactive and KCNQ2 pot 3.2.
For O=C(N/N=C/c1ccccn1)c1cc(C2CC2)nc2ccccc12 the results were KCNQ2 inh inactive.
CN(C)c1ccnc(N(Cc2ccccc2)Cc2ccccc2)c1C#N was read as KCNQ2 inh -7.2*, KCNQ2 pot -7.2, KCNQ2 block conf inactive, KCNQ1 spec inactive and CHO Tl ctr inactive.
CC(C)CCC(=O)N1CCOC1=O was read as KCNQ2 inh inactive and KCNQ2 pot 0.24.
Screening O=C(OCC(=O)N(C1CCCCC1)C1CCCCC1)c1ccccc1O returned KCNQ2 inh -7.3*, KCNQ2 pot -7.3, KCNQ2 block conf -36%*, KCNQ1 spec inactive, CHO Tl ctr inactive and KCNQ2 patch conf active.
Screening O=C(O)CCn1c(SCc2ccccc2)nc2ccccc21 returned KCNQ2 inh inactive and KCNQ2 pot 0.07.
For Cc1cc(C(=O)OCC(=O)Nc2ccccc2)c(C)o1 the results were KCNQ2 inh inactive and KCNQ2 pot 1.4.
Screening COc1ccc(/C=C/C(=O)Oc2ccc(/C=N/NC(=O)c3ccncc3)cc2)cc1 returned KCNQ2 inh inactive and KCNQ2 pot 0.25.
Screening CC(C)[C@H](NC(=O)N1CCn2c1nc1ccccc12)C(=O)NCc1ccccc1Cl returned KCNQ2 inh -8.1*, KCNQ2 pot -8.1, KCNQ2 block conf -34%*, KCNQ1 spec -32%*, CHO Tl ctr -24%* and KCNQ2 patch conf active.
CSc1nc(-c2ccc(C)cc2)[nH]c1S(=O)(=O)c1ccccc1 was read as KCNQ2 inh inactive.
For O=C(NNC(=O)c1ccc(Cl)c(Cl)c1)c1cccnc1 the results were KCNQ2 inh inactive.
Screening OC1CCN(c2c3c(nc4cc(-c5cccc(F)c5)nn24)CCCC3)CC1 returned KCNQ2 inh inactive.
Screening CCOC(=O)c1cc(CC)sc1NC(=O)COC returned KCNQ2 inh inactive.
For O=C(Nc1ccccc1Cl)NC1CCCCCCC1 the results were KCNQ2 inh inactive and KCNQ2 pot 0.88.
`CC(C)=CCc1c(O)c(CC=C(C)C)c2c(c1O)C(=O)CC(c1ccc(O)cc1)O2` (configuration not stated) gave KCNQ2 inh inactive.
COc1cc(/C=N/N=C(N)N)ccc1OCc1ccccc1Cl was read as KCNQ2 inh -10*, KCNQ2 pot -10, KCNQ2 block conf -26%*, KCNQ1 spec inactive, CHO Tl ctr inactive and KCNQ2 patch conf inactive.
`CCOc1ccccc1C(=O)NC(C)c1ccc2c(c1)OCO2` (configuration not stated) gave KCNQ2 inh inactive and KCNQ2 pot 2.7.
For CCN(CCNC(=O)C1CCN(Cc2nc(-c3cccc(Cl)c3)oc2C)CC1)c1ccccc1 the results were KCNQ2 inh -12*, KCNQ2 pot -12, KCNQ2 block conf -26%*, KCNQ1 spec inactive, CHO Tl ctr inactive and KCNQ2 patch conf inactive.
For COc1ccc(OC)c2c1nc1n2CCS1 the results were KCNQ2 inh inactive and KCNQ2 pot 0.55.
For O=C(Oc1ccc(Br)cc1C(=S)N1CCOCC1)c1ccc([N+](=O)[O-])cc1[N+](=O)[O-] the results were KCNQ2 inh inactive.
Screening CCOC(=O)C(=O)Nc1nnc(COc2ccccc2)s1 returned KCNQ2 inh inactive and KCNQ2 pot 0.01.
`O=C(COC(=O)c1ccccc1C(=O)c1ccc(Cl)cc1)NC(c1ccccc1)c1ccccc1` gave KCNQ2 inh -8.7*, KCNQ2 pot -8.7, KCNQ2 block conf inactive, KCNQ1 spec inactive and CHO Tl ctr inactive.
Screening Cc1cccn2c(/C=N/OCc3cccc(F)c3)c(-c3ccc(Cl)cc3)nc12 returned KCNQ2 inh inactive.
Screening CCc1nc(SCC(=O)NCCc2ccccc2)c2c(=O)n(C)c(=O)n(C)c2n1 returned KCNQ2 inh inactive and KCNQ2 pot 0.86.
For COc1ccccc1NC(=O)c1csc2c1CCCC2 the results were KCNQ2 inh inactive.
For COC(=O)c1c(NC(=O)Cc2cccs2)sc2c1CCCC2 the results were KCNQ2 inh -8.4*, KCNQ2 pot -8.4, KCNQ2 block conf -30%*, KCNQ1 spec inactive, CHO Tl ctr inactive and KCNQ2 patch conf inactive.
Screening COc1ccc(NC(=O)CNC(=O)C23CC4CC(CC(C4)C2)C3)c(OC)c1 returned KCNQ2 inh inactive.
`O=C(Cc1ccccc1)NCC(=O)OCC(=O)c1ccccc1Cl` gave KCNQ2 inh inactive and KCNQ2 pot 1.5.
CC(C)=CCc1c(O)cc(O)c2c(=O)c(O[C@@H]3O[C@@H](C)[C@H](O)[C@@H](O)[C@H]3O)c(-c3ccc(O)cc3)oc12 was read as KCNQ2 inh -7.1*, KCNQ2 pot -7.1, KCNQ2 block conf -40%*, KCNQ1 spec -36%*, CHO Tl ctr -23%* and KCNQ2 patch conf inactive.
Cc1cccc(C)c1NC(=O)C1(NC(=O)C2CCC(=O)N2)CCCCC1 (configuration not stated) was read as KCNQ2 inh inactive and KCNQ2 pot 0.67.

Bioassay records as filed in PubChem.
